# Data from PubChem BioAssay AID1159580 (chemical genetic matrix, 2015).
# The whole screen tested about 5,500 compounds, of which about 2,000 (36%) were called active. Roughly 18% stayed inconclusive and do not appear here. The list shows a part of the results. Unmarked numbers belong to inactive results. No stated cut-off is given here; in the data, active means normalized growth mostly below about 0.91 (no sharp cut-off); inconclusive means no clear call, values can overlap the other calls; inactive means mostly above about 0.92.
# Assay: chemical genetic growth profiling, strain panel (AID 1159580);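 further: tested at 20 µM; growth read once vehicle control cultures reached saturation at 30 °C; 1 = growth at the plate median or of vehicle wells; lower values mean less growth of the strain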
# Conditions: S. cerevisiae deletion strains, growth OD
smiles,measurement,setting,value
CC[C@@H]1C=C/C=C/C[C@H](C)[C@@H](O)[C@](C)(O)C(=O)[C@H](C)[C@@H](O)[C@H](C)C(=O)[C@H](C)[C@@H](O)[C@H](C)/C=C/C(=O)O[C@H]2[C@@H](C)[C@@H](CC1)O[C@@]1(CC[C@@H](C)[C@@H](C[C@H](C)O)O1)[C@@H]2C,normalized growth,"locus YAL021C, strain ccr4, hits give low values",0.977
same,normalized growth,"locus YAL026C, strain drs2, hits give low values",1.01
same,normalized growth,"locus YAL030W, strain snc1, hits give low values",1
same,normalized growth,"locus YBL061C, strain skt5, hits give low values",1
same,normalized growth,"locus YBR009C, strain hhf1, hits give low values",0.985
same,normalized growth,"locus YBR023C, strain chs3, hits give low values",1
same,normalized growth,"locus YBR171W, strain sec66, hits give low values",1.01
same,normalized growth,"locus YBR231C, strain swc5, hits give low values",1
same,normalized growth,"locus YBR279W, strain paf1, hits give low values",0.982
same,normalized growth,"locus YCL011C, strain gbp2, hits give low values",1.02
same,normalized growth,"locus YCL016C, strain dcc1, hits give low values",1.02
same,normalized growth,"locus YCL061C, strain MRC1, hits give low values",1.01
same,normalized growth,"locus YCL069W, strain vba3, hits give low values",1.01
same,normalized growth,"locus YCR088W, strain abp1, hits give low values",1.02
same,normalized growth,"locus YDL005C, strain med2, hits give low values",1
same,normalized growth,"locus YDL040C, strain nat1, hits give low values",1.01
same,normalized growth,"locus YDR001C, strain nth1, hits give low values",1.01
same,normalized growth,"locus YDR069C, strain doa4, hits give low values",0.997
same,normalized growth,"locus YDR137W, strain rgp1, hits give low values",0.899
same,normalized growth,"locus YDR159W, strain sac3, hits give low values",0.953
same,normalized growth,"locus YDR195W, strain ref2",0.999
same,normalized growth,"locus YDR297W, strain sur2, hits give low values",1.01
same,normalized growth,"locus YDR334W, strain swr1, hits give low values",1.02
same,normalized growth,"locus YDR335W, strain msn5, hits give low values",1.01
same,normalized growth,"locus YDR392W, strain spt3, hits give low values",0.958
same,normalized growth,"locus YEL003W, strain gim4, hits give low values",1.01
same,normalized growth,"locus YEL037C, strain rad23, hits give low values",1.02
same,normalized growth,"locus YEL061C, strain CIN8 (second series), hits give low values",1.01
same,normalized growth,"locus YER015W, strain faa2, hits give low values",0.997
same,normalized growth,"locus YER016W, strain bim1, hits give low values",1.01
same,normalized growth,"locus YER111C, strain swi4, hits give low values",1.01
same,normalized growth,"locus YER155C, strain BEM2 (second series), hits give low values",1.03
same,normalized growth,"locus YFR010W, strain ubp6, hits give low values",1
same,normalized growth,"locus YGL167C, strain pmr1, hits give low values",1.01
same,normalized growth,"locus YGL173C, strain kem1, hits give low values",0.996
same,normalized growth,"locus YGL227W, strain vid30, hits give low values",1.01
same,normalized growth,"locus YGL240W, strain doc1, hits give low values",1.01
same,normalized growth,"locus YGL253W, strain hxk2, hits give low values",0.927
same,normalized growth,"locus YHR013C, strain ard1, hits give low values",0.967
same,normalized growth,"locus YHR027C, strain rpn1, hits give low values",1
same,normalized growth,"locus YHR142W, strain chs7, hits give low values",1.03
same,normalized growth,"locus YJL092W, strain hpr5, hits give low values",1.01
same,normalized growth,"locus YJL095W, strain BCK1 (second series), hits give low values",1.02
same,normalized growth,"locus YJL115W, strain asf1, hits give low values",1.01
same,normalized growth,"locus YJL129C, strain trk1, hits give low values",0.967
same,normalized growth,"locus YJL154C, strain vps35, hits give low values",1.01
same,normalized growth,"locus YJL164C, strain tpk1, hits give low values",0.987
same,normalized growth,"locus YJL166W, strain qcr8, hits give low values",1.01
same,normalized growth,"locus YJL187C, strain SWE1, hits give low values",1.01
same,normalized growth,"locus YKL160W, strain elf1, hits give low values",0.997
same,normalized growth,"locus YKR026C, strain gcn3, hits give low values",0.99
same,normalized growth,"locus YKR091W, strain srl3, hits give low values",1.01
same,normalized growth,"locus YLL001W, strain dnm1, hits give low values",0.984
same,normalized growth,"locus YLL026W, hits give low values",1.01
same,normalized growth,"locus YLL041C, strain sdh2, hits give low values",1.01
same,normalized growth,"locus YLR027C, strain aat2, hits give low values",0.995
same,normalized growth,"locus YLR221C, strain rsa3, hits give low values",1.02
same,normalized growth,"locus YLR258W, strain gsy2, hits give low values",0.997
same,normalized growth,"locus YLR262C, strain YPT6 (second series), hits give low values",0.852 (active)
same,normalized growth,"locus YLR320W, strain mms22, hits give low values",0.984
same,normalized growth,"locus YLR342W, strain FKS1, hits give low values",1
same,normalized growth,"locus YLR357W, strain rsc2, hits give low values",1.03
same,normalized growth,"locus YLR370C, strain arc18, hits give low values",0.994
same,normalized growth,"locus YLR384C, strain iki3, hits give low values",0.999
same,normalized growth,"locus YML120C, strain ndi1, hits give low values",0.995
same,normalized growth,"locus YMR058W, strain fet3, hits give low values",1.02
same,normalized growth,"locus YMR125W, strain sto1, hits give low values",1.04
same,normalized growth,"locus YMR129W, hits give low values",0.999
same,normalized growth,"locus YMR205C, strain PFK2, hits give low values",0.815 (active)
same,normalized growth,"locus YMR231W, strain pep5, hits give low values",1
same,normalized growth,"locus YNL071W, strain lat1, hits give low values",1.01
same,normalized growth,"locus YNL209W, strain ssb2, hits give low values",0.997
same,normalized growth,"locus YNL248C, strain rpa49, hits give low values",1.01
same,normalized growth,"locus YNL322C, strain KRE1 (second series), hits give low values",1.02
same,normalized growth,"locus YNR049C, strain mso1, hits give low values",1.02
same,normalized growth,"locus YOR001W, strain rrp6, hits give low values",0.999
same,normalized growth,"locus YOR070C, strain gyp1, hits give low values",1
same,normalized growth,"locus YOR080W, strain dia2, hits give low values",1.01
same,normalized growth,"locus YOR083W, strain WHI5, hits give low values",1
same,normalized growth,"locus YOR106W, strain vam3, hits give low values",0.99
same,normalized growth,"locus YOR265W, strain rbl2, hits give low values",1
same,normalized growth,"locus YOR270C, strain vph1, hits give low values",0.914
same,normalized growth,"locus YOR290C, strain snf2, hits give low values",0.966
same,normalized growth,"locus YPL051W, strain arl3, hits give low values",1.01
same,normalized growth,"locus YPL078C, strain atp4, hits give low values",1.02
same,normalized growth,"locus YPL106C, strain sse1, hits give low values",0.807 (active)
same,normalized growth,"locus YPL240C, strain hsp82, hits give low values",0.989
COc1cccc(C2CCN(C(=O)c3cccc4ccccc34)CC2)c1,normalized growth,"locus YAR019C, strain CDC15, hits give low values",0.996
same,normalized growth,"locus YBL105C, strain PKC1, hits give low values",0.988
same,normalized growth,"locus YBR135W, strain CKS1, hits give low values",0.982
same,normalized growth,"locus YBR136W, strain MEC1, hits give low values",0.981
same,normalized growth,"locus YBR160W, strain CDC28, hits give low values",0.991
same,normalized growth,"locus YDL017W, strain CDC7, hits give low values",0.99
same,normalized growth,"locus YDL028C, strain MPS1, hits give low values",0.993
same,normalized growth,"locus YDL101C, strain DUN1, hits give low values",0.982
same,normalized growth,"locus YDL108W, strain KIN28, hits give low values",0.987
same,normalized growth,"locus YDL132W, strain cdc53, hits give low values",0.993
same,normalized growth,"locus YDL214C, strain PRR2, hits give low values",0.866
same,normalized growth,"locus YDR052C, strain DBF4, hits give low values",0.99
same,normalized growth,"locus YDR054C, strain cdc34, hits give low values",0.988
same,normalized growth,"locus YDR226W, strain ADK1, hits give low values",0.988
same,normalized growth,"locus YDR477W, strain SNF1, hits give low values",0.923
same,normalized growth,"locus YER123W, strain YCK3, hits give low values",0.828
same,normalized growth,"locus YER133W, strain GLC7, hits give low values",0.899
same,normalized growth,"locus YFL009W, strain cdc4, hits give low values",0.992
same,normalized growth,"locus YFL029C, strain CAK1, hits give low values",0.99
same,normalized growth,"locus YFR003C, strain YPI1, hits give low values",0.987
same,normalized growth,"locus YFR019W, strain FAB1, hits give low values",0.89
same,normalized growth,"locus YFR028C, strain CDC14, hits give low values",0.99
same,normalized growth,"locus YGR040W, strain KSS1, hits give low values",0.904
same,normalized growth,"locus YGR052W, strain FMP48, hits give low values",0.958
same,normalized growth,"locus YGR092W, strain DBF2, hits give low values",0.903
same,normalized growth,"locus YHR030C, strain SLT2, hits give low values",1
same,normalized growth,"locus YHR079C, strain IRE1, hits give low values",0.967
same,normalized growth,"locus YHR082C, strain KSP1, hits give low values",0.946
same,normalized growth,"locus YHR205W, strain SCH9, hits give low values",0.907
same,normalized growth,"locus YIL147C, strain SLN1, hits give low values",0.987
same,normalized growth,"locus YJL095W, strain BCK1, hits give low values",0.973
same,normalized growth,"locus YJL128C, strain PBS2, hits give low values",0.935
same,normalized growth,"locus YJL157C, strain FAR1, hits give low values",0.886
same,normalized growth,"locus YJR016C, strain ILV3, hits give low values",0.99
same,normalized growth,"locus YJR066W, strain TOR1 (second series), hits give low values",0.882
same,normalized growth,"locus YJR066W, strain TOR1, hits give low values",0.948
same,normalized growth,"locus YKL048C, strain ELM1, hits give low values",0.919
same,normalized growth,"locus YKL067W, strain YNK1, hits give low values",0.907
same,normalized growth,"locus YKL101W, strain HSL1, hits give low values",0.882
same,normalized growth,"locus YKL193C, strain SDS22, hits give low values",0.991
same,normalized growth,"locus YKL203C, strain TOR2, hits give low values",0.978
same,normalized growth,"locus YLR113W, strain HOG1, hits give low values",0.91
same,normalized growth,"locus YLR133W, strain CKI1, hits give low values",0.94
same,normalized growth,"locus YLR403W, strain SFP1, hits give low values",0.922
same,normalized growth,"locus YML070W, strain DAK1, hits give low values",0.859
same,normalized growth,"locus YMR001C, strain CDC5, hits give low values",0.987
same,normalized growth,"locus YMR205C, strain PFK2 (second series), hits give low values",0.914
same,normalized growth,"locus YMR277W, strain FCP1, hits give low values",0.995
same,normalized growth,"locus YNL006W, strain LST8, hits give low values",0.987
same,normalized growth,"locus YNL020C, strain ARK1, hits give low values",0.9
same,normalized growth,"locus YNL161W, strain CBK1, hits give low values",0.992
same,normalized growth,"locus YNL183C, strain NPR1, hits give low values",0.963
same,normalized growth,"locus YNL207W, strain RIO2, hits give low values",0.997
same,normalized growth,"locus YNL222W, strain SSU72, hits give low values",0.994
same,normalized growth,"locus YNL307C, strain MCK1 (second series), hits give low values",0.903
same,normalized growth,"locus YOL078W, strain AVO1, hits give low values",0.997
same,normalized growth,"locus YOL136C, strain PFK27, hits give low values",0.898
same,normalized growth,"locus YOR061W, strain CKA2, hits give low values",0.877
same,normalized growth,"locus YOR119C, strain RIO1, hits give low values",0.954
same,normalized growth,"locus YOR231W, strain MKK1, hits give low values",0.935
same,normalized growth,"locus YOR329C, strain SCD5, hits give low values",0.991
same,normalized growth,"locus YPL031C, strain PHO85, hits give low values",0.913
same,normalized growth,"locus YPL153C, strain RAD53, hits give low values",0.899
same,normalized growth,"locus YPL204W, strain HRR25, hits give low values",0.923
same,normalized growth,"locus YPL209C, strain IPL1, hits give low values",0.992
same,normalized growth,"locus YPL256C, strain CLN2, hits give low values",0.942
same,normalized growth,"locus YPR025C, strain CCL1, hits give low values",0.995
same,normalized growth,"locus YPR106W, strain ISR1, hits give low values",0.979
same,normalized growth,"locus YPR111W, strain DBF20, hits give low values",0.975
same,normalized growth,"strain NNK1, hits give low values",0.976
same,normalized growth,"strain TSCII, hits give low values",0.993
C[N+](C)(C)CCC(=O)c1cccc2ccccc12,normalized growth,"locus YAL040C, strain CLN3, hits give low values",0.095 (active)
same,normalized growth,"locus YCL061C, strain MRC1 (second series), hits give low values",0.951
same,normalized growth,"locus YDR150W, strain NUM1, hits give low values",0.972
same,normalized growth,"locus YDR363W, strain ESC2, hits give low values",0.962
same,normalized growth,"locus YGR078C, strain PAC10, hits give low values",0.989
same,normalized growth,"locus YJR075W, strain HOC1, hits give low values",0.813 (active)
same,normalized growth,"locus YMR263W, strain SAP30, hits give low values",0.99
same,normalized growth,"locus YMR307W, strain GAS1, hits give low values",0.775 (active)
same,normalized growth,"locus YNL153C, strain GIM3, hits give low values",0.104 (active)
same,normalized growth,"locus YNL175C, strain NOP13, hits give low values",0.0891 (active)
same,normalized growth,"locus YNL197C, strain WHI3, hits give low values",0.93
same,normalized growth,"locus YNL224C, strain SQS1, hits give low values",0.0743 (active)
same,normalized growth,"locus YOR083W, strain WHI5 (second series), hits give low values",0.231 (active)
same,normalized growth,"locus YPL241C, strain CIN2, hits give low values",1
